About 1,100 (1.7%) of roughly 63,000 compounds were called active. What follows is part of a selection rich in actives, with near analogues and random picks from the rest. Measured potencies and affinities stand elsewhere. Unmarked numbers belong to inactive results.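 Rule for the calls: active = compounds whose percent cytotoxicity in the single-dose primary screen, scaled between solvent and toxic-drug controls, exceeds 50; inactive = the rest.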

This assay can be described thus: cytotoxicity in KRAS-transformed pancreatic duct cells, primary screen, cell-based, fluorescence, HTS (AID 431).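 Note: 0% = DMSO solvent wells and 100% = doxorubicin-treated wells.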 The following applies: HPDE-C7K KRASV12 cells, Alamar Blue viability, 48 h; at 10 µM; stronger effect = higher value.
In the case of `C=CCn1c(SCC(=O)N2CCN(C(=O)c3ccco3)CC2)nc2sc(CC)cc2c1=O`, the cytotoxicity was -11.5%.
Then `O=C(Nc1ccc(-c2nc3ccccc3o2)cc1)C1CCCO1` (stereo not drawn), with 5.9%.
In the case of `CCCC(=O)Nc1sc2c(c1C#N)CCCC2`, the cytotoxicity was 1.4%.
Turning to `C=CCSC1=N/C(=C\c2cc(OC)c3c(c2)OCO3)C(=O)S1`, the cytotoxicity is 16.5%.
In the case of `CC(=O)NCc1nc2ccccc2n1Cc1ccccc1C` it was -2.6%; in that of `CCOC(=O)C1=C(C)NC2=C(C(=O)CCC2)C1c1cc(OC)ccc1OC` (stereo not drawn), 1.4%.
Then `COC(=O)Nc1ccc(S(=O)(=O)N2CCN(C)CC2)cc1`, with 10.6%.
For the compound `O=C(O)C1C2CCC(C2)C1C(=O)NCCCn1ccnc1` (stereo not drawn), the cytotoxicity was -7.9%.
In the case of `N#Cc1nc(-c2ccc(OCc3ccccc3)cc2)oc1NCCN1CCOCC1`, the cytotoxicity is 12.8%.
Then `COc1ccc(OCC(=O)Nc2ccccc2C(=O)N2CCCC2)cc1`, with -0.2%.
Take `CC(=O)N1CC2(C)CN(C(C)=O)CC(C)(C1)C2O` (stereo not drawn): the cytotoxicity was 1.7%.
On to `CC1CN(S(=O)(=O)c2ccc(C(=O)Nc3nnc(-c4ccc5c(c4)CCCC5)o3)cc2)CC(C)O1` (stereo not drawn), for which the cytotoxicity is 33.7%.
In the case of `CCn1c(SCC(=O)c2ccccc2)nnc1-c1cc2cc(Br)ccc2o1` it was 8%; in that of `CON(C)c1nc(Oc2ccc(=O)[nH]n2)nc(N(C)C)n1`, -15.6%.
In the case of `CNCCCN1c2ccccc2CCc2ccccc21` it was 17.5%.
In the case of `CN(C)CCCN1c2ccccc2Sc2ccccc21` it was 56.1% (active); in that of `O=C(NC1CCCCCC1)c1c(O)c2ccccc2[nH]c1=O`, -13.7%; in that of `CCN(CC)C(=O)CSc1ncnc2c1nnn2-c1ccc(OC)cc1`, -10.4%.
Regarding `Cc1cc2nc(NC3=NCN(Cc4cccnc4)CN3)nc(C)c2cc1C`, the cytotoxicity was 53.3% (active).
In the case of `Oc1c(CN2CCN(c3ccccn3)CC2)cc(Cl)c2cccnc12` it was 28.4%; in that of `Cc1ccc(-n2nc(C)c3c(-c4cccs4)c(C#N)c(N)nc32)cc1`, 4%; in that of `Cc1cc(-c2ccccc2)c(C#N)c(N)n1`, 12.6%.
`CCN(CC)C(=O)c1csc(Nc2ccc(C)cc2)n1`: the cytotoxicity was -18.4%.
In the case of `CCOc1ccc(N(CC(=O)NC2CCCC2)S(=O)(=O)c2c(C)noc2C)cc1` it was 4.7%; in that of `CCCCN(CC)S(=O)(=O)c1ccc(C(=O)Nc2nnc(CSC)o2)cc1`, 8.9%; in that of `CC(C)(C)c1ccc(C(O)CCCN2CCC(C(O)(c3ccccc3)c3ccccc3)CC2)cc1` (stereo not drawn), 121% (active).
Consider `COc1ccc(C(C)(C)C)cc1NC(=O)Nc1ccc2c(c1)OCO2`, for which the cytotoxicity is 50.7% (active).
In the case of `O=C(c1c(O)c2ccccc2oc1=O)C1CCC1` it was 6.1%; in that of `Cc1nnn(C23CC4CC(CC(C4)C2)C3)n1`, 4.5%.
Then `CN(C)c1ccc(C2CC(=O)NC3=C2C(=O)CC(C)(C)C3)cc1` (stereo not drawn), with -6.4%.
In the case of `CCCOC(=O)CSC1=C(C#N)C(c2ccc3c(c2)OCO3)CC(=O)N1` (stereo not drawn), the cytotoxicity is 61.7% (active).
Then `CC(C)(C)NC(=O)NC(=O)COC(=O)COc1ccc2c(c1)CCC2`, with -4.8%; and `COCCCn1c(SCC(=O)N2CCCCC2C)nnc1-c1ccco1` (stereo not drawn), with -0.2%; and `CCc1nc(Nc2ccc(N3CCN(C(C)=O)CC3)cc2)c2oc3ccccc3c2n1`, with 52.7% (active).
Then `COc1ccc(NC(=O)C2CCN(S(=O)(=O)c3ccc(C)cc3)CC2)cc1OC`, with -26.5%; and `CCc1ccc(NC(=O)CSC2=C(C#N)C(c3ccco3)C3=C(CCCC3=O)N2)cc1` (stereo not drawn), with 8.2%; and `CCCn1c(CNS(=O)(=O)c2ccc(C)cc2)nc2ccccc21`, with 5.2%.
As for `COc1ccc(OC)c(C2C(C(C)=O)=C(O)C(=O)N2CCN2CCOCC2)c1` (stereo not drawn), the cytotoxicity was 3.1%.
Take `COc1ccccc1-n1c(=O)oc2ccc(Cl)cc2c1=O`: the cytotoxicity is 53.6% (active).
As to `COc1ccc(-c2nnnn2CCc2ccccc2)cc1`, the cytotoxicity is -2.2%.
In the case of `COc1ccc(CNC(=O)c2cc(-n3cnnc3)ccc2Cl)cc1` it was -0.7%; in that of `Cc1ccc2nc(-c3ccc(NC(=O)c4ccco4)cc3)[nH]c2c1`, 14.5%.
Take `Cc1cccc(COc2ccc(/C(O)=C3\C(=O)C(=O)N(CCN(C)C)C3c3ccncc3)cc2)c1` (stereo not drawn): the cytotoxicity is 0.7%.
As for `CCOc1ccc(NC(=O)c2cccc(-n3cnnn3)c2)cc1`, the cytotoxicity is -18%.
Turning to `COC(=O)COc1ccc(S(=O)(=O)NCCC2=CCCCC2)cc1C`, the cytotoxicity is -19.8%.
Take `CCCC(C(=O)NCc1ccc(OC)cc1)N(Cc1ccco1)C(=O)c1snc(C(N)=O)c1N` (stereo not drawn): the cytotoxicity is -4%.
For the compound `Cc1ccccc1-c1cc(-c2ccccc2O)n[nH]1`, the cytotoxicity was 44%.
As for `COc1ccc(CCNC2CC(=O)N(CCc3ccc(OC)c(OC)c3)C2=O)cc1OC` (stereo not drawn), the cytotoxicity is 6.1%.
In the case of `COc1ccc(CCN2C(=O)c3[nH]nc(-c4ccccc4O)c3C2c2ccccc2)cc1OC` (stereo not drawn) it was 24%; in that of `COC(=O)C1=CN(CC2CCCO2)C=C(C(=O)OC)C1c1cc(OC)c(OC)c(OC)c1` (stereo not drawn), 9.3%.
Then `O=C(NCc1ccco1)N1c2ccccc2Sc2ccccc21`, with 7.5%; and `Cc1ccc2cc3c(N)c(C(=O)N4CCOCC4)sc3nc2c1`, with -10.3%; and `Cn1c(COc2ccccc2)nnc1SCC(=O)Nc1ccc2c(c1)OCO2`, with 9.4%.
Regarding `CCCc1nc(NCc2ccco2)c(C#N)c2c1COC(C)(C)C2`, the cytotoxicity was 1.1%.
Then `Cc1cc(C)nc(SC(C)C(=O)Nc2ccc(S(N)(=O)=O)cc2)n1` (stereo not drawn), with -10.7%; and `O=C(Nc1cccc(C(F)(F)F)c1)c1cccnc1N1CCN(CCO)CC1`, with -13.4%.
Turning to `CCc1ccc2c(COn3nnc4ccc(S(=O)(=O)N(C)C)cc43)cc(=O)oc2c1`, the cytotoxicity was 62% (active).
Consider `COC(=O)CSc1nc(-c2cccs2)ccc1C#N`, for which the cytotoxicity was 12.6%.
On to `CCCn1c(NC(=O)c2cccc(S(=O)(=O)N3CCCC3)c2)nc2ccccc21`, for which the cytotoxicity was 54% (active).
Consider `CC1(C)Cc2c(sc3c2c(=N)n(Cc2ccco2)c(=O)n3CC(=O)Nc2ccc(Cl)cc2)CO1`, for which the cytotoxicity is 52.6% (active).
Turning to `Nc1nnc(SCc2cccnc2)s1`, the cytotoxicity is -0.3%.
As for `CSCCC(NC(=O)c1ccco1)C(=O)OC(C)C(=O)NC(=O)NC1CCCCC1` (stereo not drawn), the cytotoxicity is -4.2%.
Turning to `CC(=O)NC(c1ccco1)c1ccc2cccnc2c1O` (stereo not drawn), the cytotoxicity is 23.7%.
Then `CCOc1cc(N2CCOCC2)c(OCC)cc1NC(=O)COc1cccc2cccnc12`, with 51% (active); and `COc1ccc(-c2csc(NC(C)=O)n2)cc1OC`, with 10.2%; and `CCC(NC(=O)OC(C)(C)C)C(=O)Oc1ccc2c3c(c(=O)oc2c1)CCC3` (stereo not drawn), with -7.2%.
With `O=C(COc1ccc(F)c(Cl)c1)c1ccc[nH]1`, the cytotoxicity was -3.1%.
Then `O=C(COC(=O)C(O)c1ccccc1)NC12CC3CC(CC(C3)C1)C2` (stereo not drawn), with -12.9%.
`CCOC(=O)n1ccc(C(=O)Nc2ccccc2F)n1`: the cytotoxicity is -9.8%.
Then `O=C1NC(c2ccncc2)Nc2ccccc21` (stereo not drawn), with -12.1%; and `COc1ccc(S(=O)(=O)C(C#N)c2nc3ccccc3nc2N2CCCCC2)cc1` (stereo not drawn), with 3.2%.
Then `COc1ccc(NC(=O)CS(=O)CC(=O)NCc2cccc(C(F)(F)F)c2)cc1` (stereo not drawn), with 1%; and `O=C(Nc1nc(-c2ccco2)cs1)c1ccccc1`, with 20.8%.
`O=C(CN1C(=O)COc2ccccc21)c1ccc(Cl)cc1`: the cytotoxicity is -0.2%.
In the case of `CCCCNS(=O)(=O)c1ccc2nc(SCC(=O)c3ccc(C#N)cc3)[nH]c2c1` it was 10.9%.
Then `COc1ccc(NC(=O)N(CCCN(C)C)Cc2cc3cc(OC)ccc3[nH]c2=O)cc1`, with -3%; and `CN(c1ccc(O)cc1)c1nc(-c2ccccc2)cs1`, with 4.5%; and `CC(=O)N1CCN(c2nc(CC(C)C)c3c(c2C#N)CCC3)CC1`, with 2%.
Then `c1ccc(Nc2nc(N3CCCCC3)nc(N3CCNCC3)n2)cc1`, with 75.8% (active); and `CC1CC(C)CN(C(=O)CCCn2c(=S)[nH]c3ccccc3c2=O)C1` (stereo not drawn), with -3.1%; and `Nc1c(N2CCN(c3ccccc3)CC2)c2ccccc2oc1=O`, with -3.7%.
Consider `O=C(CN1C(=O)NC2(CCCCCCC2)C1=O)N1CCOCC1`, for which the cytotoxicity is -1.1%.
Turning to `C=C(C)COc1ccc(-c2[nH]ncc2Oc2ccccc2OCC)c(O)c1`, the cytotoxicity is 78.4% (active).
Then `COC(=O)c1sccc1NC(=O)c1ccc(Cl)s1`, with 1.5%.
Take `CCCCCOc1ccc(C(=O)NC(C(=O)O)C(C)C)cc1` (stereo not drawn): the cytotoxicity is 6.5%.
As to `CCCCOc1ccc(C(=O)N2CCCCCC2)cc1`, the cytotoxicity is -8.5%.
For `CC(C)OCCCNC(=O)CN1C(=O)CC(C)(C)S(=O)(=O)c2ccccc21`, the cytotoxicity was 3.7%.
For `CC1(C(=O)NC2CCCC2)CCC(=O)N1CCC1=CCCCC1` (stereo not drawn), the cytotoxicity is -21.1%.
Then `Cc1cc2cc(CNC(=O)c3ccc4c(c3)OCO4)ccc2[nH]1`, with 15.6%; and `CC(=O)C1=C(C)NC(SCC(=O)c2ccc(F)cc2)=C(C#N)C1c1ccco1` (stereo not drawn), with 90.5% (active).
In the case of `CC1CCN(S(=O)(=O)c2ccc(NC(=O)c3cccs3)cc2)CC1` it was 15.7%.
Regarding `CN1CCN(C(=O)c2cc3c(n(-c4ccccc4)c2=O)CC(C)(C)CC3=O)CC1`, the cytotoxicity is -5%.
Then `O=C(Cn1cnc2c(nnn2Cc2ccc(Cl)cc2)c1=O)NCC1CCCO1` (stereo not drawn), with -3.4%; and `Clc1ccc(-n2cnnn2)cc1`, with -0.1%; and `COc1ccc(N2CCN(C(=O)c3ccc4c(c3)OCO4)CC2)cc1`, with 17%.
Then `O=C(Nc1ccc(Cl)cc1)c1cc2nc(-c3ccco3)cc(C(F)(F)F)n2n1`, with 69.4% (active); and `Cn1c(CNc2ccc(Cl)cc2)nc2ccccc21`, with -9.8%; and `c1ccc(Cn2nnnc2C(c2cccs2)N2CCOCC2)cc1` (stereo not drawn), with -11.8%.

The record behind these values is PubChem BioAssay AID431 (Sanford-Burnham Center for Chemical Genomics, 2006).
